# PubChem BioAssay (NCATS)
# Active and inactive are the calls of the source.
# Assay: not given
# Details: Ebola virus entry cell assay, ratio channel
Compound,outcome,AC50
CC[C@@H](CO)NC(=O)[C@@H]1C=C2c3cccc4c3c(cn4C)C[C@H]2N(C)C1,inactive,–
CC(C)CC(N(C)C)C1(c2ccc(Cl)cc2)CCC1 (stereo not drawn),inactive,–
Cn1c(CCCC(=O)O)nc2cc(N(CCCl)CCCl)ccc21,inactive,–
C=C1C[C@@H]2[C@H](CC[C@]3(C)C(=O)CC[C@@H]23)[C@@]2(C)C=CC(=O)C=C12,–,15.8 µM (active)
CN1CCN(C(=O)O[C@H]2c3nccnc3C(=O)N2c2ccc(Cl)cn2)CC1,inactive,–
O=C1Nc2ccc(Cl)cc2[C@@](C#CC2CC2)(C(F)(F)F)O1,inactive,–
CCC(C(N)=O)N1CCCC1=O (stereo not drawn),inactive,–
CO[C@]12CC[C@@]3(C[C@@H]1[C@](C)(O)C(C)(C)C)[C@@H]1Cc4ccc(O)c5c4[C@@]3(CCN1CC1CC1)[C@H]2O5,inactive,–
CCN(C(C)=O)c1cccc(-c2ccnc3c(C#N)cnn23)c1,inactive,–
CCN(CCO)CCCC(C)Nc1ccnc2cc(Cl)ccc12 (stereo not drawn),–,1.26 µM (active)
O=c1[nH]c2ccccc2n1C1CCN(CCCC(c2ccc(F)cc2)c2ccc(F)cc2)CC1,–,7.94 µM (active)
NCC1(CC(=O)O)CCCCC1,inactive,–
CCC(C)n1ncn(-c2ccc(N3CCN(c4ccc(OC[C@H]5CO[C@](Cn6cncn6)(c6ccc(Cl)cc6Cl)O5)cc4)CC3)cc2)c1=O (stereo partly drawn),–,2 µM (active)
CCCC(C)(COC(N)=O)COC(=O)NC(C)C (stereo not drawn),inactive,–
CN(C)[C@@H]1C(=O)C(C(N)=O)=C(O)[C@@]2(O)C(=O)C3=C(O)c4c(O)cccc4[C@@](C)(O)[C@H]3C[C@@H]12,inactive,–
Nc1ncn([C@@H]2O[C@H](CO)[C@@H](O)[C@H]2O)c(=O)n1,inactive,–

# Assay: Immunotoxin (HA22) sensitization/mitigation study. Vehicle arm (PBS) (AID 1159510); note: potency is the fitted concentration of half-maximal effect
# Details: cancer cells viability with PBS vehicle (HA22 study); series mostly up to 46.1 µM; viability (% of control): at the top concentration
Compound,Potency,viability (% of control)
CCCc1nc2c(C)cc(-c3nc4ccccc4n3C)cc2n1Cc1ccc(-c2ccccc2C(=O)O)cc1,26.4 µM (active),–
CC(C)n1c(C=C[C@H](O)C[C@H](O)CC(=O)O)c(-c2ccc(F)cc2)c2ccccc21,8.33 µM (active),–
C[C@@H]1[C@@H](C(=O)C[C@H]2O[C@@H]3O[C@]4(C)CC[C@@H]5[C@H](C)CC[C@@H]([C@H]2C)[C@@]35OO4)O[C@@H]2O[C@]3(C)CC[C@H]4[C@H](C)CC[C@@H]1[C@@]24OO3,0.0264 µM (active),–
Cn1cnc2c(F)c(Nc3ccc(Br)cc3Cl)c(C(=O)NOCCO)cc21,–,88.9% (inactive)
COc1cccc2c1C(=O)c1c(O)c3c(c(O)c1C2=O)C[C@@](O)(C(=O)CO)C[C@@H]3O[C@H]1C[C@H](N)[C@H](O)[C@H](C)O1,0.0118 µM (active),–
Cn1c(CCCC(=O)O)nc2cc(N(CCCl)CCCl)ccc21,–,95.9% (inactive)
Cn1ccc2cc3c(cc21)CCN3C(=O)Nc1cccnc1,–,105% (inactive)
Cc1ccc(-n2nc(C(C)(C)C)cc2NC(=O)Nc2ccc(OCCN3CCOCC3)c3ccccc23)cc1,10.5 µM (active),–
Cc1cc2c(C(C)C)c(O)c(O)c(C=O)c2c(O)c1-c1c(C)cc2c(C(C)C)c(O)c(O)c(C=O)c2c1O,8.33 µM (active),–
C[C@@H]1[C@@H](CC(C[C@H]2O[C@@H]3O[C@]4(C)CC[C@@H]5[C@H](C)CC[C@@H]([C@H]2C)[C@@]35OO4)C[S+](=O)([O-])c2ccc(COC(=O)N(C)C)cc2)O[C@@H]2O[C@]3(C)CC[C@H]4[C@H](C)CC[C@@H]1[C@@]24OO3 (stereo partly drawn),0.0332 µM (active),–
O=C1Nc2ccc(Cl)cc2[C@@](C#CC2CC2)(C(F)(F)F)O1,42.9 µM (active),–
CC(C)C[C@H](NC(=O)[C@H](CCc1ccccc1)NC(=O)CN1CCOCC1)C(=O)N[C@@H](Cc1ccccc1)C(=O)N[C@@H](CC(C)C)C(=O)[C@@]1(C)CO1,0.0015 µM (active),–
CN1CC(=O)N/C1=N/C(=O)Nc1cccc(Cl)c1,–,99.9% (inactive)
CC1(CN2CCC(n3c(=O)[nH]c4ccccc43)CC2)OCc2ccccc2-n2cccc21 (stereo not drawn),26.4 µM (active),–
COc1cc([C@@H]2c3cc4c(cc3[C@H](O)[C@H]3COC(=O)[C@H]23)OCO4)cc(OC)c1OC,0.0037 µM (active),–
Cc1sc2c(c1C)C(c1ccc(Cl)cc1)=N[C@@H](CC(=O)OC(C)(C)C)c1nnc(C)n1-2,0.0743 µM (active),–
CN(C)CCN(C)CCc1ccc(Cl)c(Cl)c1,18.7 µM (active),–
CC1=C(/C=C/C(C)=C/C=C/C(C)=C/C(=O)Nc2ccc(O)cc2)C(C)(C)CCC1,1.87 µM (active),–
CS(=O)c1ccc(-c2nc(-c3ccc(F)cc3)c(-c3ccncc3)[nH]2)cc1 (stereo not drawn),–,94.7% (inactive)
C=CC(=O)Nc1cc2c(Nc3ccc(F)c(Cl)c3)ncnc2cc1OCCCN1CCOCC1,18.7 µM (active),–
CC(=O)SC[C@@H](C)C(=O)N1CCC[C@H]1C(=O)N[C@@H](Cc1ccccc1)C(=O)O,–,104% (inactive)
CCN(CCO)CCCC(C)Nc1ccnc2cc(Cl)ccc12 (stereo not drawn),–,84.4% (inactive)
CCC(C)n1ncn(-c2ccc(N3CCN(c4ccc(OC[C@H]5CO[C@](Cn6cncn6)(c6ccc(Cl)cc6Cl)O5)cc4)CC3)cc2)c1=O (stereo partly drawn),0.743 µM (active),–
COc1cc(Nc2c(C#N)cnc3cc(OCCCN4CCN(C)CC4)c(OC)cc23)c(Cl)cc1Cl,13.2 µM (active),–
CO[C@@H](C(=O)N1Cc2[nH]nc(NC(=O)c3ccc(N4CCN(C)CC4)cc3)c2C1)c1ccccc1,0.332 µM (active),–
COc1cc2c(N3CCN(C(=O)Nc4ccc(OC(C)C)cc4)CC3)ncnc2cc1OCCCN1CCCCC1,20.9 µM (active),–
Nc1ncn([C@@H]2O[C@H](CO)[C@@H](O)[C@H]2O)c(=O)n1,4.18 µM (active),–
